Source: PubChem (National Center for Advancing Translational Sciences (NCATS))
Compounds with a hit are over-represented: about 15% of the library has one in this group of screens.
HCV inhibitor = blocks hepatitis C virus. Huh7.5.1 HCVcc-Cre infection, luciferase reporter, 44 h. Potency, µM (titrated, usually from 41.8 µM), most hits filed as inhibitors. 340,000 tested, 3.4% active. AID 651820
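A cell-based infection assay in which seeded cells (1,000 per well) receive test compound after 4 h, are inoculated with HCVcc-Cre at approximately 0.5 moi, and are incubated 44 h before luminescence detection.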
SARS PLP yeast = SARS-CoV PLP inhibition in yeast; S. cerevisiae expressing SARS-CoV PLpro, growth rescue; 330,000 tested, 0.19% active; Potency, µM (titrated, usually from 32.9 µM), most hits filed as activators; calls by dose curve; further: nearly all actives have a fitted effect of over 55% in size
HCMV inh = blocks human cytomegalovirus replication; 410,000 tested, 4.5% active; activity change, negative = inhibition, % at 57.5 µM; HFF cells, HCMV-luciferase reporter, 72 h; stronger effect = lower value; in the data active means activity change below about -60%; inconclusive means no clear call, values can overlap the other calls; inactive means above about -39%
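HFF cells seeded 16 h at 37C, treated with compounds, infected with luciferase-reporter HCMV at MOI 1 PFU/cell; luciferase read at 72 h post infection, normalized to buffer-only and Salinomycin controls.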
Pf growth 48h = P. falciparum growth inhibition at 48 hours (one generation). P. falciparum luciferase growth in erythrocytes, 48 h. Potency, µM (titrated, usually from 28.7 µM), actives largely listed as inhibitors. 310,000 tested, 5.9% active
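Erythrocytes infected with P. falciparum carrying an integrated firefly luciferase reporter (2% hematocrit, 0.1% parasitemia final) were exposed to compounds in RPMI 1640 with 0.5% Albumax at 37 C, 5% CO2. Growth inhibition was scored as reduced luminescence.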
Pf growth 96h = inhibits malaria parasite growth, 96 h. Potency, µM (titrated, usually from 28.7 µM), actives largely listed as inhibitors. AID 504834. P. falciparum luciferase reporter growth, 96 h. 320,000 tested, 6.9% active
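Parasite growth measured via integrated firefly luciferase reporter in P. falciparum. Infected erythrocytes at 2% hematocrit, 0.05% parasitemia final were treated 96 hours at 37 C under 5% CO2, and luminescence was read.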
Sm TGR inh = blocks Schistosoma mansoni thioredoxin glutathione reductase | Q962Y6 | purified TGR, DTNB reduction, TNB absorbance 405 nm | Potency, µM (titrated, usually from 114 µM), usual class: inhibitors | 360,000 tested, 3% active | AID 485364; further: nearly all actives have a fitted effect of over 60% in size
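TGR 20 nM + NADPH 100 uM (dispensed conc.), cpd preinc 15 min RT; start with NADPH (500 uM addition) then DTNB (15 mM addition). Kinetic TNB absorbance, 405 nm filter. Four-parameter Hill fit across titration.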
Of the large screens only hits and unclear results are named; the others gave an inactive call; ! = not active in a repeat. Unless noted, the call rests on the fitted dose curve; in most records, active means well fitted curve in the direction sought with a large enough effect; inconclusive means small, poorly fitted or top-dose-only effect, or another doubt; inactive means no such curve, though single readings can be large; an effect the other way counts as inactive or inconclusive.

C[C@H](CO)N1C[C@H](C)[C@@H](CN(C)S(=O)(=O)c2ccccc2)Oc2ccc(NC(=O)Nc3ccccc3)cc2C1=O	HCMV inh -73 (no result: Pf growth 48h, Pf growth 96h, Sm TGR inh)
C[C@@H](c1ccccc1)N1C[C@@H](COCc2ccccc2)Oc2cc(N3CCC[C@H]3C(N)=O)ccc2S1(=O)=O	none (no result: HCV inhibitor, SARS PLP yeast, Pf growth 48h, Pf growth 96h, Sm TGR inh)
CC(Sc1ccccc1)C(=O)Nc1ccc(N2CCOCC2)cc1 (stereo unspecified)	none (no result: Pf growth 48h)
CCC(=O)Nc1ccc(C(=O)Cn2ncc(Cl)c(Cl)c2=O)cc1	HCV inhibitor inconclusive, HCMV inh -103, Sm TGR inh 2.8µM
C[C@@H](NC(=O)c1nc[nH]c1C(=O)NCc1ccccc1)c1ccccc1	Pf growth 96h inconclusive
COC(=O)C1=C2c3[nH]c4ccccc4c3CCN2C(=O)CC1	HCV inhibitor inconclusive (no result: SARS PLP yeast, Pf growth 48h, Pf growth 96h, Sm TGR inh)
Cc1cccc(Sc2ccc([N+](=O)[O-])cc2[N+](=O)[O-])n1	HCMV inh -72, Pf growth 48h inconclusive, Pf growth 96h 8.3µM
Cc1c(OC(C(=O)O)c2ccccc2)ccc2c1oc(=O)c1ccccc12 (stereo unspecified)	Pf growth 96h inconclusive
CCC(=NCc1ccc(F)cc1)c1c(O)n(C)c(=O)n(C)c1=O	HCV inhibitor 10µM, HCMV inh inconclusive
C=CCn1c(C)cc(-c2csc(NCC)n2)c1C	HCV inhibitor 10µM, HCMV inh -63, Pf growth 48h inconclusive, Pf growth 96h inconclusive
COc1ccc(Nc2c3c(nc4nncn24)CCC3)cc1Cl	none (no result: HCV inhibitor, SARS PLP yeast, Pf growth 48h, Pf growth 96h)
CC(=O)c1sc(NC(=O)COc2ccc(Br)cc2)nc1C	HCMV inh inconclusive
COc1ccc(OC)c(CN2CCN(C(=O)c3cccc(S(=O)(=O)N(C)c4ccccc4)c3)CC2)c1	none (no result: HCV inhibitor, SARS PLP yeast, Pf growth 48h, Pf growth 96h, Sm TGR inh)
Nc1ccc(C(=O)Oc2ccccc2)c(O)c1	none (no result: HCV inhibitor, SARS PLP yeast, HCMV inh, Sm TGR inh)
Cc1nn2c3ccccc3nc2c2ccccc12	HCV inhibitor 13µM (no result: Pf growth 48h)
O=C(Oc1cccc(/C=N/Nc2nc(Nc3ccccc3)nc(N3CCOCC3)n2)c1)c1ccco1	HCV inhibitor inconclusive, Pf growth 48h inconclusive
COC(=O)COc1ccc(C(C2C(=O)CC(C)(C)CC2=O)C2C(=O)CC(C)(C)CC2=O)cc1	Sm TGR inh inconclusive
Cc1ccsc1C1Nc2ccc3ncccc3c2C2=C1C(=O)CCC2 (stereo unspecified)	Pf growth 48h 10µM, Pf growth 96h 4.7µM
O=c1c2sc3ccccc3c2n(Cc2cccc(Cl)c2)c(=O)n1Cc1ccc(F)cc1	none (no result: HCV inhibitor, SARS PLP yeast, Pf growth 48h, Pf growth 96h)
CC[C@@]12C(=O)N(c3cccc(Br)c3)C(=O)N1[C@H](c1ccc(OC)cc1)[C@@H]1C(=O)N(C(C)(C)C)C(=O)[C@@H]12	HCMV inh inconclusive, Pf growth 48h inconclusive, Pf growth 96h inconclusive
CCOC(=O)c1c(C)[nH]c(CCC(=O)Nc2ccccc2C(=O)OC)c1C	HCMV inh -73 (no result: HCV inhibitor, SARS PLP yeast, Pf growth 48h, Pf growth 96h)
Oc1ccc(-c2nc3ccc4ccccc4c3c3c2CCC3)cc1O	HCV inhibitor inconclusive, Pf growth 48h 15µM
Cc1cc(NC(=O)Cc2ccsc2)ccc1Br	HCV inhibitor inconclusive
O=S(=O)(Nc1ccc(Cc2ccncc2)cc1)c1ccc(Cl)c(Cl)c1	HCV inhibitor 7.9µM, HCMV inh inconclusive, Pf growth 48h inconclusive, Pf growth 96h inconclusive
Cc1cnc(C(=O)Nc2cccc(-c3nnc4n3CCCCC4)c2)cn1	Pf growth 96h inconclusive
CCC1CCCCN1CCCNC(=O)CNC(=O)c1nn(-c2ccc(OC)c(Cl)c2)c(=O)c2ccccc12 (stereo unspecified)	HCV inhibitor inconclusive, Pf growth 48h 5.2µM, Pf growth 96h inconclusive
Cn1c(SCC(=O)N2CCN(c3ccccc3)CC2)nnc1-c1ccncc1	Pf growth 96h 11.7µM
CCn1c(=O)c2cc(C(=O)N3CCN(C(=O)c4ccco4)CC3)sc2c2ccccc21	Pf growth 48h inconclusive (no result: HCV inhibitor, HCMV inh)
Cc1cc(NC(=O)c2c(C)noc2C)no1	none
CCCCCC(=O)N1CC2(CC(c3cccc(NC(=O)COc4ccc(Cl)cc4)c3)=NO2)C[C@@H]1C(N)=O (stereo partly specified)	HCV inhibitor inconclusive, Pf growth 48h 10.4µM, Pf growth 96h 13.1µM
O=c1[nH][nH]c(=O)c(Cl)c1Cl	none (no result: SARS PLP yeast, Pf growth 48h, Pf growth 96h, Sm TGR inh)
CCCCC(=O)NC(c1ccc(N(C)C)cc1)c1ccc2cccnc2c1O (stereo unspecified)	HCV inhibitor 4µM, SARS PLP yeast inconclusive, HCMV inh -102, Pf growth 48h inconclusive
O=S(=O)(NCc1cccnc1)c1cccn1-c1ncc(C(F)(F)F)cc1Cl	HCV inhibitor inconclusive, HCMV inh -61.2 (no result: Sm TGR inh)
CCN(Cc1cccc(OC)c1)CC1CCCN(CCc2cccc(OC)c2)C1 (stereo unspecified)	HCV inhibitor inconclusive, Pf growth 48h inconclusive, Pf growth 96h inconclusive
O=C(Nc1ccccc1)/C(=C/c1ccc(O)cc1)NC(=O)c1ccco1	none
CCn1c(CN2CCN(Cc3ccc(C)cc3)C(CCO)C2)nc2ccccc21 (stereo unspecified)	Pf growth 96h inconclusive
Cc1c(C(=O)N/N=C/c2ccc(N(C)C)cc2)[nH]c2ccc(Cl)cc12	HCV inhibitor inconclusive, HCMV inh -76, Pf growth 96h 1.9µM
COc1ccc(-n2c(Cn3c(=O)sc4ccccc43)nnc2SC)cc1	Pf growth 96h 1.85µM
Cc1ccc(S(=O)(=O)Nc2ccc(=O)n(Cc3ccc(Cl)c(Cl)c3)c2)cc1	Pf growth 48h inconclusive, Sm TGR inh 40µM
Cn1c(=O)n(CC(=O)N2CCC3(CC2)OCCO3)c(=O)c2ccccc21	Pf growth 96h 1.65µM
O=C(O)COc1ccccc1/C=N/NC(=O)COc1ccc(-c2ccccc2)cc1	none
CCOc1ncccc1C(=O)OCC(=O)Nc1ccc2c(c1)OCO2	none
CC(=O)NC1=NN(C(C)=O)C(C)(c2cccs2)S1 (stereo unspecified)	Pf growth 96h 10µM
Cc1ccc(S(=O)(=O)N(C)c2ccc(OCC(=O)Nc3nnc(C4CC4)s3)cc2)cc1	none
N#CC1=C(N)SC(N)=C(C#N)C1c1ccc(C(F)(F)F)cc1	Pf growth 96h 9.28µM (no result: HCMV inh)
C/C(=N\Nc1nc(-c2ccccc2O)nc2ccccc12)c1ccccc1	Pf growth 48h 0.522µM, Pf growth 96h inconclusive
[O-]/[N+](=C\c1ccncc1)c1ccccc1	Pf growth 48h inconclusive, Pf growth 96h inconclusive
COC(=O)c1ccc(C[n+]2ccccc2)cc1	none
